The values below come from PubChem BioAssay (NCATS).

Records with an inconclusive call do not appear. Unmarked numbers belong to inactive results. The source made the active and inactive calls. Calls come from the whole dose curve; as a rule, active = well fitted curve in the direction sought with a large enough effect; inconclusive = small, poorly fitted or top-dose-only effect, or another doubt; inactive = no such curve, though single readings can be large; an effect the other way counts as inactive or inconclusive.

Assay [1] concerns HaCat. The experiment in a line: Cytotoxic Profiling of Annotated Libraries Using Quantitative High-Throughput Screening (AID 1296008). Note: nearly all actives have a fitted effect of over 60% in size. Particulars: Five cell lines viability, CellTiter-Glo ATP luminescence, 48-72 h; max response: stronger effect = lower value. The method in brief: (§1)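 Cytotoxicity was measured as CellTiter-Glo ATP luminescence, read after 10 min at room temperature. Compound treatment of the cells lasted 48 or 72 hr at 37 degrees Celsius in a qHTS format.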
(In general: In ATP-based viability assays light output follows the ATP content of the culture.)

A further assay relates to KB-3-1. The description is as above. The following applies: Five cell lines viability, CellTiter-Glo ATP luminescence, 48-72 h; max response: stronger effect = lower value. The essentials:
as §1

Assay [2] deals with NIH3T3. The assay is described as above. The following applies: Five cell lines viability, CellTiter-Glo ATP luminescence, 48-72 h; max response: stronger effect = lower value. The essentials: as §1
The subject of assay [3] is HEK293T. The experiment in a line: qHTS assay to identify novel small-molecules to repurpose for Merkel cell carcinoma treatment (AID 1296009). Note: nearly all actives have a fitted effect of over 60% in size. Note: potency is the fitted concentration of half-maximal effect. The following applies: MCC and control cell lines, CellTiter-Glo viability, 72 h; at 44.8 µM (top of the series) unless noted. The essentials: (§2)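 72 hr, 37 degree celsius; NPC 8-pt / MIPE 11-pt dose response; compound pinned in DMSO; CellTiter-Glo, 10 min RT, luminescence; normalized to no-cell and DMSO controls.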
For orientation: qHTS replaces the single test concentration by a dilution series.

Another assay has as its system MCC-13. The assay is described as above. The following applies: MCC and control cell lines, CellTiter-Glo viability, 72 h; series mostly up to 46 µM. The method in brief: as §2
The test system of the next assay is MCC-26. Described as above. The following applies: MCC and control cell lines, CellTiter-Glo viability, 72 h; series mostly up to 46 µM. The essentials:
as §2

The next assay has as its system MKL-1. The description is as above. The following applies: MCC and control cell lines, CellTiter-Glo viability, 72 h; series mostly up to 46 µM. The method in brief: as §2
The subject of the next assay is UISO. Described as above. The following applies: MCC and control cell lines, CellTiter-Glo viability, 72 h; series mostly up to 46 µM. The essentials: as §2
A further assay concerns C33A. The experiment in a line: Primary qHTS to identify gynecologic anti-cancer compounds using libraries of approved drugs and bioactive compounds (AID 1345084). Note: nearly all actives have a fitted effect of over 55% in size. Particulars: Gynecologic cancer cell panel viability, ATPlite luminescence, 48 h; series mostly up to 57.5 µM. The method in brief:
(§3)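 Five-point cytotoxicity, 48 h drug exposure at 37 C, 5% CO2, on cells seeded 16 h beforehand. ATP content read by ATPlite luminescence.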

For another assay, the system named is CAOV3. The description is as above. Particulars: Gynecologic cancer cell panel viability, ATPlite luminescence, 48 h; series mostly up to 57.5 µM. The method in brief: as §3
For the next assay, the system named is CASKI. Described as above. Particulars: Gynecologic cancer cell panel viability, ATPlite luminescence, 48 h; series mostly up to 57.5 µM. The method in brief:
as §3

A further assay has as its system Es-2. The assay is described as above. Particulars: Gynecologic cancer cell panel viability, ATPlite luminescence, 48 h; series mostly up to 57.5 µM. The essentials:
as §3

The next assay relates to HeLa. The assay is described as above. The following applies: Gynecologic cancer cell panel viability, ATPlite luminescence, 48 h; series mostly up to 57.5 µM. The method in brief: as §3
Assay [4] concerns Hek293T. Described as above. Particulars: Gynecologic cancer cell panel viability, ATPlite luminescence, 48 h, control line for the selectivity index; series mostly up to 57.5 µM. The method in brief: as §3
The next assay has as its system JEG-3. The description is as above. Particulars: Gynecologic cancer cell panel viability, ATPlite luminescence, 48 h; series mostly up to 57.5 µM. The method in brief:
as §3

The next assay deals with OV90. The description is as above. The following applies: Gynecologic cancer cell panel viability, ATPlite luminescence, 48 h; series mostly up to 57.5 µM. The essentials:
as §3

Assay [5] deals with HACAT. The experiment in a line: qHTS assay to identify novel small-molecules to repurpose for Merkel cell carcinoma treatment (AID 1296009). Note: nearly all actives have a fitted effect of over 60% in size. Note: potency is the fitted concentration of half-maximal effect. Particulars: MCC and control cell lines, CellTiter-Glo viability, 72 h; at 44.8 µM (top of the series) unless noted. The essentials: as §2
A further assay has as its system MKL-2. The description is as above. Particulars: MCC and control cell lines, CellTiter-Glo viability, 72 h; series mostly up to 46 µM. The essentials: as §2
Another assay concerns WaGa. The description is as above. Particulars: MCC and control cell lines, CellTiter-Glo viability, 72 h; series mostly up to 46 µM. The method in brief:
as §2

Assay [6] relates to NIH3T3. The assay is described as above. The following applies: MCC and control cell lines, CellTiter-Glo viability, 72 h; at 44.8 µM (top of the series) unless noted. The essentials: as §2
% is set by controls: 0 for no effect and ±100 for the full control effect.

As for `CC(=O)OCC[N+](C)(C)C`, the max response in the assay on HaCat [1] is -14.7%; with KB-3-1, 2.39%; in the assay with NIH3T3 [2] it was 3.81%. Besides, the call in the assay on HEK293T [3] was inactive. Besides, the Potency result in the assay with MCC-13, in the assay on MCC-26, in the assay with MKL-1, in the assay with UISO, in the assay on C33A and in the assay with CAOV3 was “inactive” in each case. Also, the Potency entry in the assay on CASKI, in the assay with Es-2, in the assay with HeLa, in the assay on Hek293T [4], in the assay on JEG-3 and with OV90 was “inactive” throughout.
Consider `CSc1ccc(/C=C2/C(C)=C(CC(=O)O)c3cc(F)ccc32)cc1`, for which the compound was classed as inactive with HaCat [1] and in the assay on HACAT [5]. For the same compound, the max response is -18.2% in the assay with KB-3-1 and -3.24% in the assay with NIH3T3 [2]. Further, the Potency result with MCC-13, with MCC-26, in the assay on MKL-1, with MKL-2, in the assay on UISO and in the assay with WaGa was “inactive” throughout. Also, the Potency entry with C33A, in the assay on CAOV3, with CASKI, with Es-2, with HeLa and in the assay on Hek293T [4] was “inactive” in each case. The Potency entry in the assay with JEG-3 and with OV90 was “inactive” throughout.
Take `CO/N=C(/C(=O)N[C@@H]1C(=O)N2C(C(=O)OCOC(=O)C(C)(C)C)=C(C)CS[C@H]12)c1csc(N)n1`: the compound was classed as inactive in the assay on HaCat [1] and in the assay with HACAT [5]. Further, the max response in the assay with KB-3-1 is -4.57%; in the assay with NIH3T3 [2] it was 0.923%. Further, the Potency entry in the assay on MCC-13, in the assay with MCC-26, with MKL-1, with UISO, with C33A and in the assay with CAOV3 was “inactive” throughout. Also, the Potency result in the assay on CASKI, with Es-2, with HeLa, with Hek293T [4], in the assay on JEG-3 and in the assay on OV90 was “inactive” throughout.
Turning to `CC(=O)Nc1c(I)c(NC(C)=O)c(I)c(C(=O)O)c1I`, the result in the assay on HaCat [1] and in the assay with HACAT [5] was inactive. For the same compound, the figures for the max response in the assay with KB-3-1 and in the assay with NIH3T3 [2] were -3.56% and 4.63%, respectively. Also, the Potency entry in the assay on MCC-13, in the assay on MCC-26, in the assay with MKL-1, in the assay on MKL-2, with UISO and in the assay on WaGa was “inactive” each time. In addition, the Potency result in the assay with C33A, with CAOV3, in the assay on CASKI, in the assay with Es-2, in the assay with HeLa and in the assay with Hek293T [4] was “inactive” throughout. The Potency entry with JEG-3 and with OV90 was “inactive” each time.
In the case of `CC(=O)OC/C=C(C)/C=C/C=C(C)/C=C/C1=C(C)CCCC1(C)C`, the compound was called inactive in the assay on HaCat [1] and in the assay with HACAT [5]. Moreover, the max response was -3.66% in the assay on KB-3-1 and 1.83% in the assay on NIH3T3 [2]. The Potency result in the assay with MCC-13, in the assay with MCC-26, with UISO, in the assay on C33A, with CAOV3 and in the assay on CASKI was “inactive” in each case. Moreover, the Potency result in the assay with Es-2, in the assay on HeLa, with Hek293T [4], in the assay on JEG-3 and with OV90 was “inactive” throughout. For the same compound, the Potency in the assay on MKL-2 was 3.76 µM (active).
As to `O=C(CO)[C@@H](O)[C@H](O)[C@@H](O)CO`, the max response was 3.88% in the assay with HaCat [1] and -7.71% with KB-3-1. The outcome in the assay with NIH3T3 [2], with HEK293T [3] and with NIH3T3 [6] was inactive. For the same compound, the Potency entry with MCC-13, in the assay with MCC-26, in the assay on MKL-1, in the assay with MKL-2, with UISO and with WaGa was “inactive” each time. The Potency entry with C33A, in the assay with CAOV3, in the assay with CASKI, in the assay with Es-2, in the assay on HeLa and in the assay on Hek293T [4] was “inactive” throughout. Moreover, the Potency result in the assay with JEG-3 and in the assay on OV90 was “inactive” throughout.
As for `CN(C)CCOC1=Cc2ccccc2Sc2ccc(Cl)cc21`, the compound was called inactive in the assay with HaCat [1] and in the assay with HACAT [5]. In addition, the max response with KB-3-1 was -15.8%; in the assay with NIH3T3 [2], -0.0906%. Moreover, the Potency entry with MCC-13, in the assay with MCC-26, in the assay with MKL-1, with UISO, in the assay on C33A and with CAOV3 was “inactive” in each case. Further, the Potency result in the assay on CASKI, in the assay with Es-2, with HeLa, in the assay on Hek293T [4] and with JEG-3 was “inactive” throughout.
